Source: PubChem BioAssay (NCI)
Compounds without any hit were thinned out: in the full panel of roughly 79,000, 15% have a hit. Values without a mark were called inactive. Activity calls are given as the source filed them. No stated cut-off is given here; in the data, active means growth inhibition above about 70%; inactive means the rest.

Columns and labels:
[1] = NCI Yeast Anticancer Drug Screen. Data for the rad50 strain (AID 155);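 further: 0% = growth of vehicle-only cultures of the same strain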; details: S. cerevisiae rad50 strain growth inhibition, hits give high values
Procedure, shortened: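 Genetically altered yeast (DNA repair pathway); compound treatment; growth inhibition vs vehicle ctrl.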

[2] = NCI Yeast Anticancer Drug Screen. Data for the mec2-1 strain (AID 157); details: S. cerevisiae mec2-1 strain, hits give high values
Procedure, shortened: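 Readout is yeast growth inhibition, normalised to vehicle-treated controls, in the mec2-1 strain exposed to compound.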

[3] = NCI Yeast Anticancer Drug Screen. Data for the sgs1 mgt1 strain (AID 161);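 further: 0% = growth of cultures given vehicle only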; details: S. cerevisiae sgs1 mgt1 strain, hits give high values
Procedure, shortened: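 Yeast cells carrying a defined DNA-repair defect were exposed to test compounds. Growth inhibition was measured relative to vehicle-treated controls.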

[4] = NCI Yeast Anticancer Drug Screen. Data for the cln2 rad14 strain (AID 165);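 further: 0% = growth equal to vehicle treated cultures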; details: S. cerevisiae cln2 rad14 strain, hits give high values
Procedure, shortened: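 Relative to vehicle controls, growth inhibition of compound-treated cln2 rad14 yeast was recorded.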

[5] = NCI Yeast Anticancer Drug Screen. Data for the bub3 strain (AID 167); details: S. cerevisiae bub3 mutant strain, hits give high values
Procedure, shortened: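 Yeast carrying a defined mutation is treated with each compound, and growth is compared with that of vehicle-exposed cells to give inhibition.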

[6] = NCI Yeast Anticancer Drug Screen. Data for the mlh1 rad18 strain (AID 175); details: S. cerevisiae mlh1 rad18 strain growth inhibition, hits give high values
Procedure, shortened: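 Test agents were incubated with a yeast strain of defined genotype (DNA damage repair defect). Inhibition of growth was derived by comparison with vehicle-exposed cultures.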

[7] = at 5.0 µM (retest, dose inferred, filed as 0.5)
[8] = at 50.0 µM (retest, dose inferred, filed as 5.0)

Row | SMILES | growth inhibition [1, 7] | growth inhibition [1, 8] | growth inhibition ([1]; at 50.0 µM) | growth inhibition [2, 7] | growth inhibition [2, 8] | growth inhibition ([2]; at 50.0 µM) | growth inhibition [3, 7] | growth inhibition [3, 8] | growth inhibition ([3]; at 50.0 µM) | growth inhibition [4, 7] | growth inhibition [4, 8] | growth inhibition ([4]; at 50.0 µM) | growth inhibition [5, 7] | growth inhibition [5, 8] | growth inhibition ([5]; at 50.0 µM) | growth inhibition [6, 7] | growth inhibition [6, 8] | growth inhibition ([6]; at 50.0 µM)
1 | CS/C(C#N)=C(\C#N)SC | 10% | 78% (active) | 79.2% (active) | 3% | 27% | 16.3% | 2% | 23% | 67.6% | 3% | 12% | 23.6% | 2% | 59% | 53.1% | 7% | 35% | 43.5%
2 | O=C(NCc1ccccc1)C1C(=O)N(Cc2ccccc2)C(=O)/C1=N/O (stereo not given) | -16% | -1% | -17.1% | 2% | 1% | 16.8% | -14% | -22% | 35.2% | -4% | -1% | -22.5% | 2% | -1% | 31.6% | -2% | -3% | 12.8%
3 | NC(=O)NNC(=O)NNC(N)=O | -4% | 9% | 0.95% | -2% | 1% | -4.8% | 3% | 4% | -20.2% | -1% | 3% | 70.8% (active) | -4% | -8% | -3.5% | -3% | 9% | -3.85%
4 | Cc1cc(C(=O)O)c(C)cc1SSc1cc(C)c(C(=O)O)cc1C | -12% | 72% (active) | 51.4% | 11% | 74% (active) | 9.25% | 4% | 76% (active) | 54.7% | -5% | 70% (active) | 3.7% | -13% | 63% | 41.4% | -3% | 81% (active) | 69.2%
5 | BrCc1ccccc1C[P+](c1ccccc1)(c1ccccc1)c1ccccc1 | 55% | 98% (active) | 89.5% (active) | 52% | 99% (active) | 90.7% (active) | 54% | 99% (active) | 85.5% (active) | 25% | 97% (active) | 82.3% (active) | 47% | 98% (active) | 89.7% (active) | 69% | 98% (active) | 88.2% (active)
6 | c1ccc(-c2cc(N3CCCCC3)c(-c3ccccc3)o2)cc1 | -1% | 11% | 21.4% | 9% | 14% | 1.1% | 8% | 28% | 44.4% | 1% | 0% | -5.7% | 7% | 12% | 85.4% (active) | 15% | 43% | 25.1%
7 | OC(c1ccccc1)(c1ccccc1)c1ccc[cH-]1.OC(c1ccccc1)(c1ccccc1)c1ccc[cH-]1.[Fe+2] | 3% | -5% | -0.6% | 3% | -1% | 9.45% | 3% | -16% | -2.3% | 4% | -15% | -13.6% | 3% | -1% | 70.4% (active) | 1% | -3% | 35.4%
8 | CC(=O)N(C1=C(Cl)C(=O)c2ccccc2C1=O)c1ccc([N+](=O)[O-])cc1 | 98% (active) | 98% (active) | 99.2% (active) | 99% (active) | 99% (active) | 99.2% (active) | 98% (active) | 100% (active) | 99.5% (active) | 96% (active) | 97% (active) | 99.5% (active) | 99% (active) | 98% (active) | 98.6% (active) | 98% (active) | 99% (active) | 99% (active)
9 | COc1ccc(N2C(=O)C(=O)N(c3ccccc3[N+](=O)[O-])C2=S)cc1 | 16% | 99% (active) | 86.3% (active) | -10% | 96% (active) | 90% (active) | 7% | 98% (active) | 86.2% (active) | 16% | 94% (active) | 72.2% (active) | 7% | 98% (active) | 78.2% (active) | 3% | 98% (active) | 83.9% (active)
10 | CCOC(=O)CN1CCCC(C(=O)CC2(O)C3(Cl)C4(Cl)C5(Cl)C(Cl)(Cl)C6(Cl)C4(Cl)C2(Cl)C6(Cl)C53Cl)C1 (stereo not given) | 62% | 98% (active) | 52.5% | 54% | 99% (active) | 49.9% | 61% | 99% (active) | 55% | 36% | 99% (active) | 71.2% (active) | 59% | 99% (active) | 48.5% | 87% (active) | 99% (active) | 50.3%
